Compound activity (PubChem)
VP16 counter – Gal4-VP16 reporter inhibition counter-screen; Potency, µM (doses to about 53.6 µM), for inactives: at the top dose activity, negative = inhibition, actives largely listed as inhibitors; 310,000 tested, 3.5% active; Drosophila S2 Gal4-VP16 UAS-luciferase, luminescence, 20 h;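 also: Gal4-VP16 expression switched on by copper sulfate through the metallothionein promoter; nearly all actives have a fitted effect of over 50% in size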
TDP1 cell CPT – growth inhibition of DT40 Tdp1-/-;hTDP1 cells with camptothecin (screen for TDP1 inhibitors); chicken DT40 Tdp1-/-;hTDP1 cells + 20 nM CPT, ATP luminescence, 48 h; Potency, µM (doses to about 46.2 µM), inactives show at the top dose activity change, negative = growth inhibition, usual class: inhibitors; 420,000 tested, 12% active; AID 686979; also: nearly all actives have a fitted effect of over 55% in size
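Chicken DT40 Tdp1-/- cells complemented with human TDP1, 400 cells/well, exposed to compounds plus 20 nM camptothecin for at least 48 h at 37 C; viability read as ATP content by CellTiter-Glo luminescence.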
RORg inh – blocks mouse ROR gamma transcriptional activity; AID 2551; Potency, µM (doses to about 53.6 µM), for inactives: top-dose activity change, negative = inhibition, hits mostly inhibitors; 310,000 tested, 5.4% active; Drosophila S2 Gal4-RORgamma UAS-luciferase reporter, 20 h; also: nearly all actives have a fitted effect of over 60% in size
Target sequence (P51450 whole entry, looked up, the tested form may be a part): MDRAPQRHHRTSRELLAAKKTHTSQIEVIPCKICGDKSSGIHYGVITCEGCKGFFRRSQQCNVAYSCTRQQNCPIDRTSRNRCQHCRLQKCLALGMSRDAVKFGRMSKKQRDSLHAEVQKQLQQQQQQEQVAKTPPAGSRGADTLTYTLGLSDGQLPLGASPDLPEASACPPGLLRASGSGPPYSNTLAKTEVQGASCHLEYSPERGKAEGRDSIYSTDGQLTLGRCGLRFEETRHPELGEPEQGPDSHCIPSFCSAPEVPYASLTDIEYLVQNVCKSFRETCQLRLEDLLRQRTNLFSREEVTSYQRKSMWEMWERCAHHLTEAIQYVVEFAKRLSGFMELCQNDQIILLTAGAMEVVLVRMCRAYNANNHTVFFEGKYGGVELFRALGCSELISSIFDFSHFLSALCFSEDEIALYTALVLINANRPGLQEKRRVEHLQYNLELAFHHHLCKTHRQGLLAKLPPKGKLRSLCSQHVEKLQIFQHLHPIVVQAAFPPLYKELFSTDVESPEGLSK
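Stably transfected Drosophila Schneider cells are the test system, with ROR gamma fused to Gal4 and luciferase under UAS control; luminescence is read after 20 hr of 700 uM copper sulfate induction at ambient temperature.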
ELG1 DNA repair – inhibitors of ELG1-dependent DNA repair in HEK293T cells; 330,000 tested, 2.3% active; AID 504467; Potency, µM (top dose mostly 46.1 µM), for the others: top-dose activity change, negative = inhibition, hits mostly inhibitors; HEK293T ELG1-luciferase reporter, luminescence, 16 h; DNA damage induced by 5-fluorouridine; also: nearly all actives have a fitted effect of over 55% in size
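5-Fluorouridine DNA damage + compound/DMSO, 2,000 cells/well, 16 h, 37 °C/5% CO2. ONE-Glo, 30 min RT, luminescence. Readout = decrease in reporter signal.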
ALOX12 inh – inhibitors of human 12S-lipoxygenase ALOX12; purified 12hLO, xylenol orange hydroperoxide absorbance; 580,000 tested, 1.1% active; Potency, µM (series often up to 108 µM), for inactives: top-dose activity change, negative = inhibition, most hits filed as inhibitors
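Hydroperoxide product was detected by ferrous iron/xylenol orange as the 573 to 405 nm absorbance ratio. Arachidonic acid at 40 uM (final) was turned over for 30 min at room temperature by 150 nM human 12hLO, pH 7.0 Hepes buffer, after 15 min compound preincubation.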
TDP1 cell noCPT – qHTS for Inhibitors of human tyrosyl-DNA phosphodiesterase 1 (TDP1): qHTS in cells in absence of CPT; DT40 Tdp1-/- hTDP1 cells, no CPT, ATP luminescence, 48 h; 420,000 tested, 15% active; Potency, µM (top dose mostly 46.2 µM), for the others: top-dose activity change, negative = growth inhibition, actives largely listed as inhibitors; also: nearly all actives have a fitted effect of over 55% in size
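Chicken DT40 Tdp1-/- cells stably complemented with human TDP1 were seeded at 400 cells/well with DMSO in place of 20 nM camptothecin. After compound pinning, cells grew at least 48 hr at 37 °C; viability read by CellTiter-Glo luminescence.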
* marks the source's active call; other numbers are inactive results; ? = inconclusive; / = no result given; [ ] = dose if it differs, or a comment. Sampled rows, rich in hits. Any-hit rate of the full collection: about 15%. Calls follow the shape of the dose curve; as a rule, active = well fitted curve in the direction sought with a large enough effect; inconclusive = small, poorly fitted or top-dose-only effect, or another doubt; inactive = no such curve, though single readings can be large; an effect the other way counts as inactive or inconclusive. % is scaled to controls: 0 for no effect and ±100 for the full control effect; potency is read from the fitted curve at half-maximal effect.

SMILES | VP16 counter | TDP1 cell CPT | RORg inh | ELG1 DNA repair | ALOX12 inh | TDP1 cell noCPT
Cc1nc(N)nc(N2CC[C@@H]3CC[C@H](C2)N3C)c1CCC(=O)O | / | / | / | / | 11.2% | /
CN1C2CCC1CC(OC(c1ccc(F)cc1)c1ccc(F)cc1)C2 (stereo unspecified) | / | 6.51µM* | / | / | -24.8% | 7.31µM*
COc1ccc(OC)c(C(O)C(C)N)c1 (stereo unspecified) | 2.1% | 10.1% | -16.5% | -1.2% | -0.7% | -2.9%
CN1C(=O)CO[C@H]2CN(Cc3ccccn3)C[C@H]21 | / | / | / | / | 73.2%[176 µM] | /
CCn1c(O)c(/C=N/NC(=O)c2ccccc2)c(=O)n(CC)c1=S | ? | ? | ? | ? | 3.8% | 29.1µM*
CN(C)c1ccc(C(=O)NC[C@H]2C[C@@H]3CCN2C[C@@H]3CN2CCN(c3ccc(F)cc3)CC2)cc1 | / | / | / | / | 62.8% | /
O=C(c1ccc(Cl)cc1)C1CCCN(Cc2ccc3ncccc3c2)C1 (stereo unspecified) | 7.08µM* | 14.6µM* | ? | ? | 12.8% | 16.4µM*
CCOC(=O)c1oc2ccc(S(=O)(=O)n3nc(-c4ccc(Br)cc4)cc3N)cc2c1C | / | 20.6µM* | / | / | 2.2% | 11.6µM*
COc1cc2c(cc1OCc1ccccc1)N(C(=O)CC(C)C)CC21CCN(C)CC1 | / | / | / | / | 22.4%[176 µM] | /
O=C1CN=C(c2ccccc2)c2ccccc2N1Cc1ccc(C(F)(F)F)cc1 | -6.4%[0.365 µM] | 22.4µM* | -19.1% | -6.1% | 20.5% | ?
COCCCn1c(N)c(C(=O)Nc2sc3c(c2C(=O)OC)CCCC3)c2nc3ccccc3nc21 | -5.5% | ? | -8.4% | 0.2% | -5.6% | 17.8µM*
COC(=O)[C@@H]1C[C@H]1[C@@H](NP(=O)(c1ccccc1)c1ccccc1)c1ccccc1 | ? | 20.6µM* | 10µM* | ? | 22.8% | ?
CC(=O)c1ccc(N2CCN(S(=O)(=O)c3cc(-c4onc(C)c4C)ccc3C)CC2)cc1 | / | 8.2µM* | / | / | -15.5% | 9.2µM*
Cc1nc(-c2ccc(C(F)(F)F)cc2)cc([C@H]2CN3CC[C@H]2C[C@@H]3CNC(=O)c2ccccc2C(=O)O)n1 | / | / | / | / | -6.7% | /
CC(C)NC(=O)NC[C@H]1C[C@@H]2CCN1C[C@@H]2CN1CCN(C)CC1 | / | / | / | / | 3.6%[176 µM] | /
C[C@H]1CCCC(=O)CCCCCc2cc(O)cc(O)c2C(=O)O1 | ? | ? | 0.8% | ? | -3.1% | 18.4µM*
COc1ccccc1CNC(=O)[C@H]1CN2CCC1C[C@@H]2Cn1cc(C(C)(C)O)nn1 (stereo partly specified) | / | / | / | / | 22.9%[176 µM] | /
O=C(O)COCC(=O)N1C[C@@H]2C[C@H](C1)c1ccc(-c3cccc(C(F)(F)F)c3)c(=O)n1C2 | / | / | / | / | 47.7% | /
O=C(Cc1ccccc1)N1CCN(Cc2cccc(Cl)c2)CC1 | -15.7% | -3.3% | 2.1% | -16.2% | ? | -16.4%
CC1OC(OC2C=C3CCC4C(CCC5(C)C(c6ccc(=O)oc6)CCC45O)C3(C)CC2)C(O)C(OC2OC(CO)C(O)C(O)C2O)C1O (stereo unspecified) | / | 0.164µM* | / | / | 0.7% | 0.184µM*
COC(=O)C1=C(c2ccc(OCc3ccccc3)cc2)C[C@@H]2CC[C@H]1N2C(=O)NCc1ccccc1C(F)(F)F | / | 16.4µM* | / | / | ? | 11.6µM*
O=c1[nH]c(=S)n(C2CC2)c(O)c1/C=N/Nc1cccc2ccccc12 | ? | 16.4µM* | -200.0% | 12.9% | ? | ?
Cc1ccsc1C(=O)C1CCCN(Cc2cccn2-c2ccccn2)C1 (stereo unspecified) | 7.9% | 20.6µM* | -6.7% | -2.7% | -0.4% | ?
OC[C@H]1O[C@@H](n2cnc3cc(Cl)c(Cl)cc32)[C@H](O)[C@H]1O | 7.94µM* | 16.4µM* | ? | / | 23.2% | ?
CCOc1cccc(CC(=O)NCc2ccc3c(c2)CCN3C(=O)c2cccc(C)c2)c1OCC | / | 20.6µM* | / | / | -6.8% | 20.6µM*
SMILES | VP16 counter | TDP1 cell CPT | RORg inh | ELG1 DNA repair | ALOX12 inh | TDP1 cell noCPT
COP(=O)(OC)C1(O)C(=O)Nc2ccc(Br)cc21 (stereo unspecified) | ? | 16.4µM* | ? | 3.7% | -1.1% | ?
C1CC(NC2CCOCC2)CCN1 | / | / | / | / | -9.6% | /
CCOC(=O)c1ncn2c1[C@H]1CCCN1C(=O)c1cc(OC)ccc1-2 | 6.0% | ? | 9.4% | / | 243.6% | ?
C#CCOc1ccc2c(c1)c(C(C)=O)c(C)n2Cc1ccccc1 | -1.4% | -29.9% | ? | 20.6µM* | 0.0% | ?
C=C(COC(=O)CCC(=O)O)CC1CC(O)[C@]2(C)OC3CC4OC5C[C@]6(C)O[C@]7(C)CCC8OC9C[C@]%10(C)OC%11C(C)=CC(=O)OC%11CC%10OC9C[C@@H](C)C8OC7CC6O[C@]5(C)C/C=C\C4OC3CC2O1 (stereo partly specified) | -10.6% | 13µM* | 0.1% | 14.2% | / | ?
O=C(NCc1ccccc1)c1cccn(Cc2ccccc2)c1=O | 4.7% | ? | ? | -29.2% | / | ?
O=c1[nH]c(=O)n(CCC2=CCCCC2)c(O)c1C=NCCN1CCNCC1 | -2.7% | 7.6% | -1.0% | -0.3% | ? | -11.1%
C[C@@]12CC[C@H](O)C[C@@H]1CC[C@H]1[C@H]2CC[C@@]2(C)[C@@H](C3=CC(=O)OC3)CC[C@]12O | -3.2%[17 µM] | / | 7.1%[16.9 µM] | / | / | /
Cc1ccc2c(c1)c(C1=c3ccccc3=NC1=O)c(O)n2C | 3.55µM* | 4.61µM* | 7.08µM* | 1.4% | 77.4% | 2.06µM*
NC1CCCCC1N=Cc1c(O)n(CCc2ccc(F)cc2)c(=O)[nH]c1=O (stereo unspecified) | -1.4% | ? | 0.9%[10 µM] | -14.3% | 0.0% | 18.4µM*
O=S1(=O)N(CCN2CC=C(c3c[nH]c4cc(F)ccc34)CC2)c2cccc3c2N1CCC3 | / | 9.2µM* | / | ? | ? | 16.4µM*
O=C1NCN(c2ccccc2)C12CCN(C(c1cccc3ccccc13)c1nnnn1-c1ccc3c(c1)OCCO3)CC2 (stereo unspecified) | / | ? | / | / | -15.1% | ?
CC(CCN1CC1)=NNC(=O)Nc1cccc2ccccc12 | / | 7.31µM* | / | / | 12.7% | 8.2µM*
Cc1ccc(NC(=S)NC2CC3CCC(C2)N3Cc2ccco2)cc1C (stereo unspecified) | -18.8% | ? | 14.1µM* | 3.4% | 1.9%[57.4 µM] | ?
COc1ccc(NC(=O)CCc2nc(C3=CCN(Cc4cccc(C)c4)CC3)no2)c(OC)c1 | / | 16.4µM* | / | / | 7.2% | 11.6µM*
CCOc1cc2c(cc1OCC)-n1cccc1C(c1cccc([N+](=O)[O-])c1)NC2 (stereo unspecified) | -5.0% | 23.1µM* | 13.5% | -5.9% | ? | 18.4µM*
c1ccc2sc(C3(N4CCCCC4)CCCCC3)cc2c1 | 6.3% | 26.6µM* | -12.2% | / | ? | 18.4µM*
CC1CCN(C[C@H]2CN3CC[C@H]2C[C@@H]3CNC(=O)Nc2ccccc2)CC1 | / | / | / | / | 25.2%[176 µM] | /
CC[C@H]1CN2CC[C@H]1C[C@@H]2CNC(=O)Nc1ccc(C(C)=O)cc1 | / | / | / | / | -6.5%[176 µM] | /
Cc1ccc(C)c(S(=O)(=O)Nc2ccc3c(c2)CCCN3C(=O)c2cccs2)c1 | / | 16.4µM* | / | / | -2.6% | 18.4µM*
